A selection: hits, their analogues and other compounds. The true share with any hit is near 28%.
CYP2C19 activ: increases human CYP2C19 enzyme activity. P33261. recombinant CYP2C19, luciferin-H EGE luminescence; stronger effect = higher value; 0 = fully inhibited enzyme, 1 = untreated enzyme. activation factor at 5 µM. 96,000 tested, under 10 active. AID 1025;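 active means activation factor of at least 2 at 5 µM in the primary screen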;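 further: 0 = wells with 2.5 mM tranylcypromine and 1 = vehicle-only wells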
Target sequence (P33261 whole entry, looked up): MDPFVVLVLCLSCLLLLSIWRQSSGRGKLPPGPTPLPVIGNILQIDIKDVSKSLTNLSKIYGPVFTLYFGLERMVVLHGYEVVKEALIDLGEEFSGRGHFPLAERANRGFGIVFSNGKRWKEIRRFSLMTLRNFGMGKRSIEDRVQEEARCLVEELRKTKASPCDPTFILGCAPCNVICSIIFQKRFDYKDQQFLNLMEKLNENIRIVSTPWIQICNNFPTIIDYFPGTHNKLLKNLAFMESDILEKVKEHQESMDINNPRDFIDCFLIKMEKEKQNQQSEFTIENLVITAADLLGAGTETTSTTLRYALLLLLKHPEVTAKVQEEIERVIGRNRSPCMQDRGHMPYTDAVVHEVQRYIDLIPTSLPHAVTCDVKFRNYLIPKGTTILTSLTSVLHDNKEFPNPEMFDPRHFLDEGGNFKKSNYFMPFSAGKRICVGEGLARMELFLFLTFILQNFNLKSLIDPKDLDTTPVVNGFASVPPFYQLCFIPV
CYP2C19 inh: human CYP2C19 inhibition. AID 778. CYP2C19 Supersomes, luciferin-H EGE luminescence, 30 min. actives 21% (n = 96,000). inhibition, % at 5 µM;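 active means CYP2C19 inhibition above a set limit at 5 µM in the primary screen, cut at about 50% in these data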;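 further: plate controls were negative control wells for no effect and 2.5 mM tranylcypromine positive control for full effect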
CYP2C9 act: increases human cytochrome P450 2C9 activity | P11712 | recombinant CYP2C9, luciferin-H conversion, luminescence; stronger effect = higher value; factor 1 = untreated enzyme, 0 = blocked | activation factor at 5 µM | actives 1.4% (n = 96,000);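 active means activation factor of 2 or more for CYP2C9 at a 5 µM dose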;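 further: 0 = sulfaphenazole-blocked wells and 1 = vehicle-only wells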
CD11b adhes inh: blocks human CD11b/CD18 adhesion to fibrinogen; P05107+P11215; actives 0.54% (n = 93,000); inhibition, % at 10 µM; K562 CD11b/CD18 adhesion to fibrinogen, ATPlite luminescence; Mn2+ added to activate the integrin; AID 1497;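 active means primary inhibition of 50% or more at 10 µM, then 40% or more on retest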
CD11b adhes enh: CD11b/CD18-fibrinogen binding enhancement | activation, % at 10 µM | P05107+P11215 | K562 CD11b/CD18 adhesion to fibrinogen, ATPlite luminescence | actives 0.07% (n = 93,000);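 active means 10 µM primary screen giving 50% or more activity, confirmed by 40% or more on retest at that dose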
CYP2C9 inh: inhibitors of human CYP2C9 | P11712 | AID 777 | inhibition, % at 5 µM | actives 20% (n = 96,000) | CYP2C9 Supersomes, luciferin-H conversion, luminescence;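 active means blocking of liver enzyme CYP2C9 beyond about 50% at 5 µM, limit read from the data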
Active calls of the source: *; / = no result shown.

SMILES | CYP2C19 activ | CYP2C19 inh | CYP2C9 act | CD11b adhes inh | CD11b adhes enh | CYP2C9 inh
COc1cc2c(cc1NC(=O)COc1ccccc1OC)oc1ccccc12 | 1 | 1.1 | 0.8 | -19.4 | 7.5 | 16.5
N#CCSc1nc(Nc2ccc3c(c2)OCO3)c2ccccc2n1 | 0.8 | 18.7 | 0.2 | -6.5 | -2.4 | 79.9*
COc1ccccc1N1CCN(S(=O)(=O)Cc2ccccc2Cl)CC1 | 0.3 | 73.3* | 4.3* | 0.7 | -0.4 | -331.3
CCCc1nn(C)c2c1C(c1ccncc1)C(C#N)=C(N)O2 (stereo not drawn) | 0.5 | 49.0 | 0.3 | -2.4 | 0.6 | 72.4*
CCn1c(C)cc2c(c1=O)C(c1ccccc1)C(C(=O)OC)=C(N)O2 (stereo not drawn) | 0.8 | 20.6 | 1.1 | -2.6 | 3.3 | -7.6
COc1ccc2[nH]c(C(=O)O)c(CCC(=O)O)c2c1 | 1 | 0.8 | 0.7 | -1.5 | -3.2 | 26.8
CCC(c1nnnn1Cc1ccco1)N(CCN1CCOCC1)Cc1cc2cc(C)ccc2[nH]c1=O (stereo not drawn) | 0.8 | 19.6 | 0.8 | 0.6 | 2.5 | 15.0
C=CCn1c(CNc2ccc(C)cc2)nnc1SCC(=O)N/N=C/c1ccc(O)cc1 | 0.9 | 14.2 | 1 | -1.9 | -5.4 | -1.6
CCOC(=O)N1CCN(C(=O)CN(c2ccc(Oc3ccccc3)cc2)S(C)(=O)=O)CC1 | 0.3 | 70.3* | 0.1 | -1.0 | 3.1 | 85.6*
O=C(CNC(=O)c1cccs1)NCCN1CCC(Cc2ccccc2)CC1 | / | / | / | 22.6 | 5.2 | /
O=C(NN1CCOCC1)c1cc(S(=O)(=O)Nc2cccc(C(F)(F)F)c2)ccc1Cl | / | / | / | -4.0 | 1.2 | /
N#Cc1c(N)nc2c(c1-c1ccc3c(c1)OCO3)CCCCCC2 | 0.7 | 34.8 | 0.8 | -7.7 | -4.2 | 15.1
O=C(CSc1ncn[nH]1)N1N=C2/C(=C/c3ccco3)CCCC2C1c1ccco1 (stereo not drawn) | 0.1 | 88.1* | 0.1 | -21.7 | 1.4 | 94.4*
COCCNS(=O)(=O)c1ccc2c(c1)oc(=O)c1cc(S(=O)(=O)NCCOC)ccc12 | 0.7 | 27.4 | 0.6 | -23.9 | 1.3 | 37.1
COc1ccc(-c2nnc3sc(CCN4C(=O)c5ccccc5C4=O)nn23)cc1 | 0.8 | 22.3 | 0.7 | -11.3 | -0.3 | 31.8
COc1ccc2[nH]c(C(=O)O)c(NS(=O)(=O)c3ccc(OC)c(OC)c3)c2c1 | 0.6 | 35.9 | 0.2 | -11.9 | 3.0 | 75.9*
CC(=O)Nc1ccc(Cc2ccncc2)cc1 | 0 | 97.4* | 0.1 | -10.8 | -4.0 | 86.8*
O=C1CC(NCc2ccncc2)C(=O)N1c1ccc(Cl)cc1 (stereo not drawn) | 0.1 | 87.9* | 0.2 | -1.0 | -5.0 | 82.1*
COc1cnn(-c2ccccc2)c(=O)c1SCc1ccc(Cl)cc1Cl | 0.3 | 67.2* | 0.5 | 2.1 | 3.5 | 47.0
Cc1ccc(NC(=O)CCSc2nnc3ccccn23)cc1 | 0.5 | 54.9* | 0.9 | / | / | 12.3
Cc1ccc(/C(O)=C2/C(=O)C(=O)N(Cc3cccnc3)C2c2ccccn2)cc1 (stereo not drawn) | 0.3 | 66.0* | 0.1 | -42.8 | -0.2 | 89.9*
O=C(OCn1nnc2ccccc2c1=O)C1COc2ccccc2O1 (stereo not drawn) | 0.9 | 6.8 | 1 | -33.9 | 3.4 | -2.0
Cc1ccc(C(C)C)c(OC(=O)/C=C/c2ccccc2)c1 | 1 | -3.8 | 0.8 | 13.8 | -0.4 | 21.8
Cc1ccccc1N(CC(=O)Nc1ccc(F)cc1)S(C)(=O)=O | 0.1 | 88.7* | 0.6 | 6.6 | 1.8 | 44.9
CCCCOP(=O)(OCCCC)C1(NS(=O)(=O)c2ccccc2)C=CC(=O)c2ccccc21 (stereo not drawn) | 0.5 | 46.8 | 0.4 | 5.8 | 0.8 | 60.4*
SMILES | CYP2C19 activ | CYP2C19 inh | CYP2C9 act | CD11b adhes inh | CD11b adhes enh | CYP2C9 inh
COc1ccc(S(=O)(=O)N(CCc2ccccc2)CC(=O)O)cc1OC | 1.1 | -7.0 | 0.8 | 3.1 | -1.5 | 15.5
CC(=O)Nc1ccc(S(=O)(=O)NC2(C(F)(F)F)NC(=O)N(c3ccc(Cl)cc3)C2=O)cc1 (stereo not drawn) | 1 | 1.4 | 0.8 | / | / | 22.4
N#CC1=C(S)N=C(N)C(c2nc(-c3ccccc3)cs2)C12CCCC2 (stereo not drawn) | 0.1 | 86.3* | 0 | 0.6 | -3.6 | 98.4*
COc1cc(/C=N\NC(=O)c2ccc(Cn3nc([N+](=O)[O-])c(Cl)c3C)o2)ccc1O | 0.3 | 65.0* | 0.8 | 9.7 | -1.3 | 24.2
CCC(=O)Nc1cc(C(=O)OC(C(=O)c2ccc(C)c(C)c2)c2ccccc2)ccc1C (stereo not drawn) | 0.6 | 39.5 | 0.4 | -9.8 | 0.7 | 57.6*
Cn1c(C(=O)OC(C(=O)NC2CCCCC2)c2ccncc2)cc2sccc21 (stereo not drawn) | 0 | 98.1* | 0.1 | -4.1 | -2.8 | 90.6*
COc1ccccc1NC(=O)c1ccc(NS(=O)(=O)c2c(C)noc2C)cc1 | 1 | 4.0 | 1.4 | -12.5 | -2.3 | -44.4
CSc1nsc(SCC(=O)Nc2cccc(C(C)=O)c2)n1 | 0.7 | 31.6 | 0.5 | -0.4 | -0.7 | 51.2*
COc1ccc(S(=O)(=O)N2CCN(C(=O)Cc3cccs3)CC2)cc1 | / | / | / | -16.1 | 3.9 | /
Cc1ccc(NCC(=O)Nc2ccc(Br)cc2)cc1F | / | / | / | 14.1 | 0.2 | /
CN1C(=O)C(C(=O)NC(C)(C)C)C2c3ccccc3OC13CCCCC23 (stereo not drawn) | 0.4 | 57.9* | 0.4 | 9.6 | -3.9 | 60.5*
COc1cccc(C2C(C#N)=C(N)Oc3cc(C)oc(=O)c32)c1OC (stereo not drawn) | 0.6 | 44.4 | 0.3 | -1.6 | 0.8 | 74.5*
Cc1ccc(-n2nnnc2SCC(=O)Nc2cccc(NC(=O)c3ccco3)c2)cc1C | 0.5 | 50.1* | 0.8 | 4.9 | -1.3 | 18.6
Cc1onc(-c2ccccc2Cl)c1C(=O)Nc1nn[nH]n1 | 0.9 | 9.2 | 1 | -4.0 | 4.2 | 4.8
COCCn1c(C)cc(C(=O)COC(=O)c2n[nH]c3ccccc23)c1C | 0.7 | 34.4 | 1.7 | 53.4* | -5.5 | -66.0
Clc1ccc(OCc2nnc(-c3ccccc3Br)o2)c(Cl)c1 | 1.1 | -7.0 | 1.3 | 0.4 | -3.5 | -28.3
NS(=O)(=O)c1ccc(NCc2cc(Cl)ccc2OCc2ccccc2F)cc1 | 0.9 | 6.9 | 0.7 | 22.2 | -10.6 | 28.1
CC(C)C(NC(=O)OCc1ccccc1)C(=O)NCC(=O)OC(C)(C)C (stereo not drawn) | 0.2 | 82.6* | 0.9 | -16.4 | -2.1 | 13.5

Screening data: PubChem BioAssay, Sanford-Burnham Center for Chemical Genomics
